Bioassay records as filed in PubChem BioAssay.
KDM4E inh: inhibitors of human JMJD2E histone demethylase; Potency, µM (doses to about 57.1 µM), for inactives: top-dose activity change, negative = inhibition, actives largely listed as inhibitors; actives 1.6% (n = 230,000); B2RXH2; JMJD2E catalytic domain, FDH-coupled NADH fluorescence (FDH is formaldehyde dehydrogenase);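 also: potency is read from the fitted curve at half-maximal effect; 0% = wells with enzyme and -100% = buffer wells without enzyme; nearly all actives have a fitted effect of over 50% in size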
Target sequence (B2RXH2 1-337 limits assumed): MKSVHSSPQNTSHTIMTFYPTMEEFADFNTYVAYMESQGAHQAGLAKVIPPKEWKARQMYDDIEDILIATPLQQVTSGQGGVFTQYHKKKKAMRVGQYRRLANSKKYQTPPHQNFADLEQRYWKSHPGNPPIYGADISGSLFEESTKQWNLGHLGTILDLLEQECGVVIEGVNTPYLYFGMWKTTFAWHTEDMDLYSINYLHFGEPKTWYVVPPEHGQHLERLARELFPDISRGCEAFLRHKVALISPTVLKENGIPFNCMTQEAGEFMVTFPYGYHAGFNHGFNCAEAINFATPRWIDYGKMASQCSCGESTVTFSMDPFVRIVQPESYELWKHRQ
FBPA coupling cs: coupling enzyme interference in Giardia aldolase counter-screen; coupling enzyme system counterscreen, AmpLite Red fluorescence; activity change, negative = inhibition, % at 58.2 µM, hits read low; actives 0.67% (n = 290,000); in the data active = activity change below about -30%
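First, compound is pin-transferred into glyceraldehyde-3-phosphate coupling-enzyme reagent at 57.5 uM final and held 10 min at RT. Next, substrate, coupling system and AmpLite Red are added. After 20 min RT, fluorescence (525/598 nm) is read.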
Sfp inh: blocks B. subtilis Sfp PPTase activity; Biochemical Sfp PPTase activity, qHTS; Potency, µM, inactives show largest response in the series, negative = inhibition, most hits filed as inhibitors; actives 3.5% (n = 310,000);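 also: the enzyme is Sfp with the accession as filed and its product quenches rhodamine fluorescence; potency is read from the fitted curve at half-maximal effect; 0% = enzyme reaction without inhibitor and -100% = no enzyme wells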
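With Hepes-Na pH 7.6 buffer containing 10 mM MgCl2, Sfp (15 nM) modified BHQ-2-YbbR (12.5 uM) using rhodamine-CoA (5 uM). Two reads 30 minutes apart at 525/598 nm yielded each well's rate.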
Tau fibril FP: blocks human tau fibril formation measured by polarization. P10636. K18 P301L tau heparin fibrillization, Alexa594 FP, 6 h. Potency, µM (titrated, usually from 57.7 µM), inactives show top-dose activity, negative = inhibition, hits mostly inhibitors. actives 0.39% (n = 280,000). AID 1468; also: potency is read from the fitted curve at half-maximal effect; nearly all actives have a fitted effect of over 55% in size
Target sequence (P10636 561-689 P618L limits assumed): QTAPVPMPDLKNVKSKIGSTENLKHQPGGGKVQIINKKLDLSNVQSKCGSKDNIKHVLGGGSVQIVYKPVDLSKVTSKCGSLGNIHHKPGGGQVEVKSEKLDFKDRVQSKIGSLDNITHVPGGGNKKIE
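K18 P301L tau (15 uM unlabeled/0.24 uM Alexa 594-labeled, final) + compound + heparin 20 uM final; 100 mM NaOAc pH 7; 6 hr 37 C; ThT 30 uM final added, 1 hr RT; FP ex 555/em 632 nm.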
Tau fluor counter: counter-screen for tau fibril formation inhibitors; tau K18 P301L Alexa594 fluorescence, heparin fibrillization; Potency, µM (doses to about 57.7 µM), without a hit: at the top dose activity change, negative = decrease; actives 0.93% (n = 280,000); AID 1463; also: potency is read from the fitted curve at half-maximal effect; nearly all actives have a fitted effect of over 55% in size
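Human K18 P301L tau (15 uM unlabeled plus 0.24 uM Alexa 594-labeled, final) in 100 mM sodium acetate pH 7 was mixed with compound and 20 uM heparin and incubated 6 hr at 37 C.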
Tau fibril ThT: inhibitors of human tau fibril formation, thioflavin T binding. recombinant tau K18 P301L, heparin-induced fibrillization, ThT fluorescence. P10636. AID 1460. actives 2.1% (n = 270,000). Potency, µM (titrated, usually from 57.4 µM), for inactives: at the top dose activity, negative = inhibition, hits mostly inhibitors; also: potency is read from the fitted curve at half-maximal effect; nearly all actives have a fitted effect of over 55% in size
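Fibril formation assay: tau K18 P301L at 15 uM with trace Alexa 594 label, heparin inducer 20 uM, pH 7 sodium acetate buffer, 37 C for 6 hr; endpoint ThT signal.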
Numbers without * were called inactive; ? = inconclusive; / = not tested or not shown; [ ] = remark or other dose. Rows were chosen to be rich in hits. Some 5.3% of all compounds tested hit in one or more screens of this group. Unless noted, calls follow the shape of the dose curve; as a rule, active = well fitted curve in the direction sought with a large enough effect; inconclusive = small, poorly fitted or top-dose-only effect, or another doubt; inactive = no such curve, though single readings can be large; an effect the other way counts as inactive or inconclusive. Unless noted, % is scaled to controls: 0 for no effect and ±100 for the full control effect.

SMILES	KDM4E inh	FBPA coupling cs	Sfp inh	Tau fibril FP	Tau fluor counter	Tau fibril ThT
CC(=O)Nc1ccc(Nc2ncc([N+](=O)[O-])c(Nc3ccc(NC(C)=O)cc3)n2)cc1	-2.2%	-3.8	-5.0%	-6.6%	-29.9%	8.91µM*
CCS(=O)(=O)c1nc(S(=O)(=O)c2ccc(Cl)cc2)c(NCc2ccc(Cl)cc2)s1	/	/	/	-6.0%	-15.6%	10.3%
O=C1CCC=C1C(O)CCc1ccccc1 (stereo not given)	8.9%	0.7	-13.1%	-5.0%	-5.7%	-1.5%
Cc1cccc(N=C2NN=C(c3ccccc3F)CS2)c1C	7.9%	0.9	1.1%	-7.5%	?	?
COc1ccc(N=C2NN=C(c3c(C)[nH]c4ccccc34)CS2)cc1	?	0.5	35.5µM*	-16.7%	25.1µM*[quencher]	?
COc1cccc(CC(=O)Nc2ccc3nc(N4CCC(C)CC4)cc(C)c3c2)c1	/	/	/	?	14.1µM*[quencher]	?
O=c1[nH]c(NNC(=S)NC2CCCCC2)nc2c1C1(CCCC1)Cc1ccccc1-2	?	-2.2	79.4µM*	0.6%	-21.3%	2.5%
CO[C@@H](CCOCc1ccccc1)C[C@H]1O[C@H](C(=O)OC(C)C)C=C[C@@H]1C	2.6%	1.6	8.8%	3.0%	-1.5%	5.9%
O=C(CN1CCNCC1)NC1CCCCC1	/	/	9.7%	/	/	/
C/C(=N\N=C(N)N)c1cccc([N+](=O)[O-])c1	8.9%	4.2	-3.4%	-13.3%	-9.2%	-4.2%
Cc1sc2nc(C)n(/N=C/N(C)C)c(=O)c2c1C	0.9%	1.3	5.9%	0.2%	19.4%	?
CC(C)S(=O)(=O)C1=NSC2=NC(=O)/C(=C\c3ccc(-c4cccc(C(=O)O)c4)o3)C(=N)N21	0.0%	15.3	14.1µM*	10.3%	17.3%	16.6%
O=C(/C=C/c1ccco1)Nc1ccccc1C(=O)Nc1cccc(C(=O)O)c1	?	1.4	?	-3.6%	-10.4%	-13.0%
COc1ccc(NC(=O)CCS(=O)(=O)c2ccc3c(c2)n(C)c(=O)c(=O)n3C)cc1Cl	/	/	/	-1.2%	0.4%	-3.5%
CCOC(=O)C(C(=O)OCC)C(C(=O)OCC)N1CCOCC1 (stereo not given)	-9.1%	2.8	22.4µM*	0.1%	2.7%	?
Cc1ccc2c(c1)N(C(=O)N1CCC(C(=O)NC3CCCCCC3)CC1)CC(C)O2 (stereo not given)	/	/	/	7.6%	10µM*[quencher]	?
CC1CCC(NC(=O)c2ccc3c(c2)N(Cc2ccccc2F)C(=O)c2ccccc2S3=O)CC1 (stereo not given)	/	/	/	?	-23.3%	?
Cc1cn(C)c(CC(=O)NCc2ccccc2Cl)c1C(=O)O	/	/	/	1.4%	3.9%	4.6%
COc1cc([N+](=O)[O-])ccc1NC(=O)Nc1ccc2c(c1)OCCO2	-4.7%	-9.7	?	?	15.8µM*[quencher]	12.6µM*
CCCCCCCC1=Cc2ccccc2C(C(C(=O)OC)C(=O)OC)N1C(=O)OC (stereo not given)	-4.2%[11.4 µM]	0.4	-10.4%	-4.9%[11.6 µM]	-16.2%[11.6 µM]	-11.9%[11.5 µM]
CCOc1ccc(Cl)cc1/C=C1/C(=O)ON=C1C	/	0.0	50.1µM*	/	/	/
Cc1ccc(N(CC(=O)N/N=C/c2cccc(Br)c2)S(C)(=O)=O)cc1	15.6%	-31.3*	6.9%	?	-14.1%	7.0%
Cc1ccc(-c2nc3ccccn3c2Nc2ccc3c(c2)OCCO3)o1	/	/	/	2.2%	?	?
CCCCn1c(SCC(=O)Nc2cccc(OC)c2)nc2ccc(N3CCOCC3)cc2c1=O	?	-32.5*	-23.6%	9.2%	?	?
Cc1ccc2nsnc2c1S(=O)(=O)Nc1cccc2nsnc12	-23.3%	-34.0*	-9.1%	-1.3%	-13.9%	?
SMILES	KDM4E inh	FBPA coupling cs	Sfp inh	Tau fibril FP	Tau fluor counter	Tau fibril ThT
Cc1ccc(OCCCCn2cnc3ccccc32)cc1	-6.0%	-8.3	39.8µM*	-0.3%	-4.5%	-12.1%
Cc1ccc(S(=O)(=O)CC#CCOC(=O)c2ccc([N+](=O)[O-])cc2)cc1	1.8%	1.1	50.1µM*	12.4%	?	?
COc1ccc(NC(=O)CN(C)C(=O)c2cccc(S(=O)(=O)N3CCN(Cc4ccccc4)CC3)c2)cc1	/	/	50.1µM*	/	/	/
CC12CCC=CC1C(c1cccc([N+](=O)[O-])c1)N(Cc1ccccc1)C2=O (stereo not given)	/	5.2	-20.2%	/	/	/
COc1ccc(C2CC(c3ccccc3)Oc3cc(OC)ccc32)cc1 (stereo not given)	/	-6.2	?	/	/	/
COCCNC(=O)c1cc2c(-c3ccc(Cl)cc3)nn(C)c2s1	?	-0.7	10.0%	-4.9%	-28.2%	?
COCCNC(=O)CN(C(=O)CCC(=O)Nc1ccccn1)c1ccc(F)cc1	-0.7%	1.6	14.6%	4.8%	0.4%	-2.8%
Cc1nc(Nc2ccc(C(=O)O)cc2)nc(Nc2ccc(C(=O)O)cc2)c1[N+](=O)[O-]	-5.0%	1.5	13.6%	0.4%	-7.7%	?
CC(=O)Nc1ccc(NC(=O)CCCn2nc(C)c3sc4ccccc4c3c2=O)cc1	/	/	/	-11.1%	-6.4%	-10.7%
O=C(N/N=C/c1ccc(OCc2ccc(F)cc2)cc1)c1ccccc1	8.1%	-0.5	3.4%	-4.1%	-5.7%	-15.2%
CCOc1ccc(CNC(=O)CCC(=O)N2CC3CCCN3c3ccccc32)cc1 (stereo not given)	/	/	/	3.6%	-10.1%	-2.3%
CCOC(=O)C(C(=O)OCC)c1cc(Br)c2noc3c2c1C(=O)c1ccccc1-3	?	-64.0*	0.708µM*	2.24µM*	2.51µM*[quencher]	1.12µM*
Cc1ccc(C(=O)CC2(O)C(=O)N(CCc3ccccc3)c3ccc(Br)cc32)o1 (stereo not given)	-4.4%	-4.8	7.94µM*	-4.8%	0.1%	-5.9%
Clc1cccc(C2Nc3cccc4cccc(c34)N2)c1Cl	/	-1.4	0.0%	/	/	/
CC(C)Cc1nn2c(=O)cc(COC(=O)c3ccccc3NC(=O)c3ccccc3)nc2s1	/	/	/	12.3%	4.2%	-3.1%
O=C1Nc2ccccc2/C1=N\N=C\C1=C(N2CCOCC2)C(=C\c2ccccc2)/CC1	2.3%	-4.1	31.6µM*	?	?	7.08µM*
Cn1c(NNC(=O)c2ccccc2F)cc(=O)n(C)c1=O	1.5%	-30.2*	-10.9%	-2.4%	7.2%	/
